Laboratory results as given in PMC4336329 (PLoS ONE, 2015).
Hit rate of the full screen: of about 310,000 compounds, about 14,000 (4.5%) showed an effect of 50% or more. The effect is printed as a negative number. Only a selection was taken, and strong results are over-represented in it overall.

Molecular target: human ether-à-go-go-related gene (hERG) potassium channel (human, UniProt Q12809)
Experiment: primary screen, population patch clamp on CHO cells stably expressing hERG; higher = less effect of the substance
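Also: peak tail current of the secondary pulse compared with the same well before compound.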

Sequence of human ether-à-go-go-related gene (hERG) potassium channel (Q12809 whole entry, looked up): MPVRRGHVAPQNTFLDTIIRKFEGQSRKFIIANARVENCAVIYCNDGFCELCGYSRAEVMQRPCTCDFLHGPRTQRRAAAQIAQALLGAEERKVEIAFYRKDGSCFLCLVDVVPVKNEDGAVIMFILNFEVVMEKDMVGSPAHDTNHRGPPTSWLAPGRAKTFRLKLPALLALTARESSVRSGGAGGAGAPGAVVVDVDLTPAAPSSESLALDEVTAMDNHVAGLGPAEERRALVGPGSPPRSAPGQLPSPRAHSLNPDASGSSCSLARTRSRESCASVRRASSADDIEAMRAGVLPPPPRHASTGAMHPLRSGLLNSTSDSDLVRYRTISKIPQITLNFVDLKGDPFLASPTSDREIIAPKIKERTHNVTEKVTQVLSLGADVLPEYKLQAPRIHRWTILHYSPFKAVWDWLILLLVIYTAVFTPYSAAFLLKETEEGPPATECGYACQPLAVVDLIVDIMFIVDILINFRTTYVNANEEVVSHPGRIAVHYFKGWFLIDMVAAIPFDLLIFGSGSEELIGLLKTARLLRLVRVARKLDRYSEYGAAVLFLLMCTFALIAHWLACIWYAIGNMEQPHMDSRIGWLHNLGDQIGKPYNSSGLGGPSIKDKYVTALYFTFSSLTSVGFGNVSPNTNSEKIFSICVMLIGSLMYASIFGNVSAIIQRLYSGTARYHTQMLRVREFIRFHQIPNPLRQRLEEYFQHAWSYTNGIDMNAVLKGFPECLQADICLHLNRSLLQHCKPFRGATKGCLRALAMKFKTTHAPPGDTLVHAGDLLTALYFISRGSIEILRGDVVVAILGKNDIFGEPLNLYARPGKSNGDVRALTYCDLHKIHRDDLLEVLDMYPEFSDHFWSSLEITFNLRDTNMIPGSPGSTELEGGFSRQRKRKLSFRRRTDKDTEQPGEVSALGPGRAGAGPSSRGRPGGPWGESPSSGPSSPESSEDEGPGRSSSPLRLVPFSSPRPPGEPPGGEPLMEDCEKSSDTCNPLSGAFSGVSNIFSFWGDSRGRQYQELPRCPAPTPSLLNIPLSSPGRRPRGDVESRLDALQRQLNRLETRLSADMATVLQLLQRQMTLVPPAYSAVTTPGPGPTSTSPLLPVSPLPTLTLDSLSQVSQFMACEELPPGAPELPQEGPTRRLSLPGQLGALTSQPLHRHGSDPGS

Structure (SMILES)	hERG current change (%, negative = inhibition) at 10uM
COc1ccc(Nc2nc(Nc3ccc(OC)cc3)nc(-n3[nH]c(=O)c(C)c3C)n2)cc1	-10.1%
COCCCNC(=O)c1cc(-c2cccnc2)nc2ccc(S(=O)(=O)N3CCCCCC3)cc12	30.6%
Cc1nnc(C)c2c(C)n(C(C)c3ccccc3)c(C)c12 (stereo not drawn)	-20.7%
COc1ccc(CNC(=O)CN2C(=O)C3C4C=CC(C4)C3C2=O)cc1 (stereo not drawn)	19.2%
CN(CC1CCN(CCc2cccc(C(F)(F)F)c2)CC1)C(=O)c1ccccc1	-68.5%
COc1ccc(NC(=O)CCCC2=NS(=O)(=O)c3ccccc3N2)cc1	17%
COc1ccc(OC)c(S(=O)(=O)Nc2cccc(-c3ccc4nncn4n3)c2)c1	18.7%
CC(=O)c1cccc(CN2CCC(C(=O)Nc3cccc(-c4ccn[nH]4)c3)CC2)c1	-3.45%
O=c1cccc2n1CC1CC2CN(C(c2ccccc2)c2sc3ncnn3c2O)C1 (stereo not drawn)	15.1%
OCC1(Cc2cccc(F)c2)CCN(Cc2ccc3cccc(F)c3n2)CC1	-64.7%
CCc1ccc(CN2CCSCC2)cc1	7.39%
CC1Cc2ccccc2N1c1ncnc2c1nnn2Cc1ccccc1 (stereo not drawn)	-0.652%
COc1cc(CN2CC=C(c3ccc(F)cc3)CC2)cc(OC)c1	-57.3%
CCCn1c(SCC(=O)Nc2nc3c(s2)CCCC3)nc2c1c(=O)n(C)c(=O)n2C	-1.39%
O=C(NCCCc1ccccc1)c1ccc(CS(=O)Cc2ccccc2Cl)o1 (stereo not drawn)	-76.2%
COc1ccc(OC)c(C(=O)c2coc3ccc(O)c(CN4CCOCC4)c23)c1	-39.7%
Cc1ccc(-c2nn(-c3ccccc3)cc2/C=C2\SC(=S)N(CCCCCC(=O)O)C2=O)o1	15.1%
Cc1nnc(NC(=O)CSc2nnc(CNC(=O)C34CC5CC(CC(C5)C3)C4)n2C2CCCCC2)s1	2.98%
O=C1CN(C(=O)/C=C/c2cccc(Cl)c2)c2ccccc2N1	-21.4%
Cc1ccccc1CN1CCC(CNC(=O)Nc2ccc(F)cc2F)CC1	-31.4%
O=C(CN1CCN(S(=O)(=O)c2ccc(Cl)cc2)CC1)NC1CC1	1.82%
CC(=O)c1ccc(OCC(O)CN2CCN(Cc3ccc4c(c3)OCO4)CC2)cc1 (stereo not drawn)	-34.8%
COc1ccc(C(=O)NCCCCc2ccccc2)cc1	-4.68%
COC(=O)c1ccccc1NC(=O)C1CCCN(c2nnc(-n3cccc3)s2)C1 (stereo not drawn)	-53%
Cn1c(=O)c2c(ncn2CC(=O)OCC(=O)Nc2sccc2C(N)=O)n(C)c1=O	-10.1%
CC(C)CCn1c(=O)c2ccccc2n2c(=S)[nH]nc12	18.2%
O=S(=O)(NCC1CCN(S(=O)(=O)c2ccccc2)CC1)c1ccccc1	-9.78%

Structure (SMILES)	hERG current change (%, negative = inhibition) at 10uM
CCCOc1ccc(C(=O)C(CN2CCCC2)c2ccccc2)cc1.Cl (stereo not drawn)	-65.8%
CC1Cc2ccccc2N1C(=O)CSc1nnc2n1C(C)(C)Cc1ccccc1-2 (stereo not drawn)	-3.06%
O=C(Nc1ccccc1N1CCN(C(=O)c2ccc(Cl)cc2)CC1)c1ccc(Br)cc1	-41.5%
COc1ccc(S(=O)(=O)NCc2cccnc2)cc1C(=O)Nc1ccccc1	-47.9%
CC(=O)Nc1ccc(NC(=O)c2ccc(N(C)S(=O)(=O)c3ccc(C)cc3)cc2)cc1	6.8%
C=CCSC1=C(C#N)C(c2ccccc2OC)CC(=O)N1 (stereo not drawn)	-2.19%
CSc1ncc(CN2CCc3c([nH]c4ccccc34)C2c2cccc(O)c2)cn1 (stereo not drawn)	-22.9%
C=CCN(CC=C)C(=S)NC(=O)/C=C/c1ccc(C)cc1	8.14%
COc1ccc(Cl)cc1N(CC(=O)NC1CC1)S(=O)(=O)c1ccc(C)c([N+](=O)[O-])c1	11.9%
CCCN1C2CCCC1CC(NC(=O)NC1CCCCC1)C2 (stereo not drawn)	-12.4%
O=C(c1ccco1)N1CCCC(c2nc3c(nnn3Cc3ccc(Cl)cc3Cl)c(=O)[nH]2)C1 (stereo not drawn)	-36.1%
COc1ccc(-c2oc3ncnc(NCCN4CCOCC4)c3c2-c2ccc(OC)cc2)cc1	2.75%
O=c1c(Cl)c(Nc2cccc(Cl)c2)cnn1-c1nc2ccccc2s1	-2.51%
COc1cccc(C2c3[nH]c4ccccc4c3CCN2Cc2cnc(C)s2)c1OC (stereo not drawn)	2.51%
COc1cc(C(=O)N2CCN(C/C=C/c3ccccc3)CC2)cc(OC)c1C	-30.2%
CCCCn1c(N)c(Sc2ccc([N+](=O)[O-])cc2)c(=O)[nH]c1=O	-79.5%
N#CC1(NC(=O)COC(=O)c2cc([N+](=O)[O-])ccc2N2CCOCC2)CCCCC1	-55.3%
Cn1c(CCN2CCCCC2)nc2cc(NC(=O)COc3ccc([N+](=O)[O-])cc3)ccc21	-63.1%
COc1ccc(NC(=O)c2ccc(-c3nn(C)c(=O)c4ccccc34)cc2)cc1C(N)=O	6.4%
O=C(N1CCOCC1)N1CCC(c2nc(-c3ccc(S(=O)(=O)N4CCOCC4)cc3)no2)CC1	-2.07%
NC(=O)CN1C(=O)C(=O)N(Cc2ccccc2Cl)C1=O	8.45%
CCn1cc(C(=O)NCc2cccc(C(F)(F)F)c2)c(=O)c2ccc(C)nc21	2.71%
CCC(C)(C)C1CCC(=NNC(=O)c2ccoc2C)CC1 (stereo not drawn)	6.38%
COc1ccccc1C(=O)N1CCN(CCNC(=O)C(=O)Nc2ccc(Br)c(C)c2)CC1	-48.8%
CCOc1cc(CNc2ccc3c(c2)CCC3)ccc1OC	-8.96%
COc1ccc(S(=O)(=O)NCC2CCCN(CC(C)(C)C)C2)cc1 (stereo not drawn)	14.9%
O=C(NCCCN1CCCCCC1)c1ccc(N2CCCC2=O)cc1	16.4%
